Experiment [1] addresses Luciferin 4-monooxygenase (Photinus pyralis) (UniProt P08659). The experiment can be described thus: qHTS assay to identify small molecule inhibitors of firefly luciferase (AID 1224835). Also: nearly all actives have a fitted effect of over 25% in size. Also: potency is read from the fitted curve at half-maximal effect. The procedure, abridged: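 Quantitative HTS format; KM concentrations of both substrates. Purified P. pyralis FLuc activity quantified from luminescence images.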
A general note: qHTS replaces the single test concentration by a dilution series.

Experiment [2] can be described thus: qHTS assay to identify small molecule agonists of the constitutive androstane receptor (CAR) signaling pathway - cell viability counter screen (AID 1224836). Also: nearly all actives have a fitted effect of over 45% in size. Also: potency is read from the fitted curve at half-maximal effect. The procedure, abridged: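 HepG2-CYP2B6-hCAR, 2500 cells/well, 4 h pre-incubation; cpd 15 conc + PK11195 0.75 uM final; 23 h, 37 C/5% CO2; CellTiter-Fluor, fluorescence.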
A short description of experiment [3]: qHTS assay to identify small molecule antagonists of the constitutive androstane receptor (CAR) signaling pathway - cell viability counter screen (AID 1224837). Also: nearly all actives have a fitted effect of over 45% in size. Also: potency is read from the fitted curve at half-maximal effect. The procedure, abridged: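 Using CellTiter-Fluor, viability is scored in HepG2 cells stably carrying hCAR and a 2.2kb CYP2B6 reporter after 23 hr compound exposure across 15 concentrations, with CITCO present at 50 nM.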

Experiment [4] deals with Nuclear receptor subfamily 1 group I member 3 (Homo sapiens) (UniProt Q14994). The experiment in a line: qHTS assay to identify small molecule antagonists of the constitutive androstane receptor (CAR) signaling pathway (AID 1224838).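 Also: HepG2 cells stably expressing hCAR with CYP2B6 luciferase reporter stimulated by CITCO; nearly all actives have a fitted effect of over 40% in size.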 Also: potency is read from the fitted curve at half-maximal effect. The procedure, abridged: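 Reporter luminescence was quantified after 24 h exposure of hCAR/CYP2B6-2.2kb double-stable HepG2 cells to compounds at 15 concentrations in the presence of 50 nM CITCO final.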
Nuclear receptor subfamily 1 group I member 3 (Homo sapiens), sequence (Q14994 whole entry, looked up): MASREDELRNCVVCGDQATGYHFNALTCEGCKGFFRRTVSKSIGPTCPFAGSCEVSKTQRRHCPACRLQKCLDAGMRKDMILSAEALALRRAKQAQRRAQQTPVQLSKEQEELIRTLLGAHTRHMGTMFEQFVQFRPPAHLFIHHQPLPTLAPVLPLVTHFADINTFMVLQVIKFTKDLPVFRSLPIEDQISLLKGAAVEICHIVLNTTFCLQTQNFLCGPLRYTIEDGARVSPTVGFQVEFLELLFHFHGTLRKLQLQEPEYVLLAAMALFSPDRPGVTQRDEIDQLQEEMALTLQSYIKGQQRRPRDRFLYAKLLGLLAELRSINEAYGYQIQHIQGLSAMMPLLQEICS

Experiment [5] has the same target. The experiment can be described thus: qHTS assay to identify small molecule agonists of the constitutive androstane receptor (CAR) signaling pathway (AID 1224839). Also: nearly all actives have a fitted effect of over 15% in size. Also: potency is read from the fitted curve at half-maximal effect. The procedure, abridged:
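HepG2-CYP2B6-hCAR cells, 2500/well, 4 h pre-incubation; compounds 15 conc.; PK11195 0.75 uM final; 24 h, 37 C/5% CO2; ONE-Glo luciferase read.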

The target of experiment [6] is Thyrotropin receptor (Homo sapiens) (UniProt P16473). The experiment in a line: qHTS assay to identify small molecule agonists of the thyroid stimulating hormone receptor (TSHR) signaling pathway (AID 1224843; calls by dose curve; also: nearly all actives have a fitted effect of over 45% in size). The procedure, abridged: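 TSHR-expressing HEK293 cells (800 per well) were exposed to compounds for 30 min at room temperature. cAMP was then detected by HTRF competition with cAMP-d2 and anti-cAMP cryptate, read after 1 h at room temperature. Fifteen concentrations, triplicate.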
Thyrotropin receptor (Homo sapiens), sequence (P16473 whole entry, looked up): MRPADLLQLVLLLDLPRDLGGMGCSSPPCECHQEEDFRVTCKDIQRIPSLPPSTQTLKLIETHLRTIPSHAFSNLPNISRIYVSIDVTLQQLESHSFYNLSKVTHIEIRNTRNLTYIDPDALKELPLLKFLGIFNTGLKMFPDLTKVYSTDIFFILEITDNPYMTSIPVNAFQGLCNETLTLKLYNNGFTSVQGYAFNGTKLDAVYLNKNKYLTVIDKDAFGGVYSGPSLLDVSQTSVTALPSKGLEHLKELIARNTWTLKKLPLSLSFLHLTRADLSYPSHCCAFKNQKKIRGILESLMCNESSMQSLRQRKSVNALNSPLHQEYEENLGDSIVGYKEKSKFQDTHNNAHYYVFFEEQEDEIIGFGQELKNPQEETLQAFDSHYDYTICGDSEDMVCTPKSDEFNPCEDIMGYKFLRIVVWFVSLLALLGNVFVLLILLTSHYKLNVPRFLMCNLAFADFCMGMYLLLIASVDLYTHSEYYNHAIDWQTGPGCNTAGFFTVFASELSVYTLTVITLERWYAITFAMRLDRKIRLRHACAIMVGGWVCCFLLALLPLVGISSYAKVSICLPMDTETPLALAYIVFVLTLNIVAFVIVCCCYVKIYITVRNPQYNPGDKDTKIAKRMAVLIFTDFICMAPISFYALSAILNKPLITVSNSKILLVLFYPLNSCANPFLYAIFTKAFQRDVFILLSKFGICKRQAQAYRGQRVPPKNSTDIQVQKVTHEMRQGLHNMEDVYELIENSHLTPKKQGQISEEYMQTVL

A short description of experiment [7]: qHTS assay to identify small molecule agonists of the hypoxia (HIF-1) signaling pathway - cell viability counter screen (AID 1224844; calls by dose curve; also: nearly all actives have a fitted effect of over 50% in size). The procedure, abridged: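 Multiplexed with the HRE beta-lactamase assay, this viability read used CellTiter-Glo luminescence (30 min, RT) on HRE-bla ME-180 cells treated 17 hrs with compounds in 0.5% dialyzed FBS medium.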
Experiment [8] is described as follows: qHTS assay to identify small molecule agonists of H2AX - cell viability counter screen (AID 1224847; calls by dose curve; also: top concentration of the series differs between compounds; nearly all actives have a fitted effect of over 30% in size). The procedure, abridged: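 Cells plated first: CHO-K1, 1000 per well in 10% FBS medium, incubated overnight at 37C. Then 15-point compound titration added (final DMSO 0.76%) for 3 hr. Finally CellTiter-Glo added and luminescence read.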
Experiment [9] in a line: qHTS RealTime-Glo MT Cell Viability Assay in HepG2 cells - 24 hour (AID 1224867). Also: nearly all actives have a fitted effect of over 50% in size. Also: potency is read from the fitted curve at half-maximal effect. The procedure, abridged: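 qHTS, HepG2, 600 cells/well, RealTime-Glo (NanoLuc + prosubstrate) added with cells; 5 h preincubation; DMSO compound addition; 37 C; luminescence at 0/8/16/24/32/40 h.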
The nature of experiment [10]: qHTS RealTime-Glo MT Cell Viability Assay in HEK293 cells - 32 hour (AID 1224868). Also: nearly all actives have a fitted effect of over 50% in size. Also: potency is read from the fitted curve at half-maximal effect. The procedure, abridged:
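Assay medium contained NanoLuc luciferase plus cell-permeant prosubstrate, added with HEK293 cells at 600 cells/well. After 5 h at 37 C/5% CO2 compounds were added; plates stayed at 37 C for 40 h with serial luminescence reads.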

Experiment [11] in a line: A CellTox Green Cytotoxicity Assay to monitor cytotoxicity in HEK293 cells - 0 hour (AID 1224869). Also: nearly all actives have a fitted effect of over 50% in size. The procedure, abridged:
(§1)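 Seeding of HEK293 cells together with cytotoxicity dye preceded a 5 h incubation at 37 C/5% CO2. Test compounds in DMSO were then added and fluorescence monitored across 40 h.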

Experiment [12] can be described thus: qHTS RealTime-Glo MT Cell Viability Assay in HepG2 cells - 40 hour (AID 1224870). Also: nearly all actives have a fitted effect of over 50% in size. The procedure, abridged:
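HepG2 cells mixed with RealTime-Glo MT reagents (NanoLuc plus cell-permeant prosubstrate) were seeded at 600 cells/well, incubated 5 h at 37 C/5% CO2, then pinned with compounds in DMSO; nonlytic luminescence tracked viability during 40 h treatment.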

Experiment [13] is described as follows: A CellTox Green Cytotoxicity Assay to monitor cytotoxicity in HEK293 cells - 40 hour (AID 1224871). Also: nearly all actives have a fitted effect of over 45% in size. The procedure, abridged: as §1
Experiment [14] is described as follows: qHTS assay to identify small molecule antagonists of the estrogen related receptor signaling pathway with the pleiotropic PPARgamma coactivator (PGC) from Tox21 10K library - cell viability counter screen (AID 1224840; active = well fitted cell-killing curve with a large enough effect in the repeat runs, not every such curve was filed as active; also: nearly all actives have a fitted effect of over 40% in size). The procedure, abridged:
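Here the PGC/ERR cells serve as a cytotoxicity control: they are exposed to compounds for 17.5 hours at 37 C, and live-cell signal is quantified using CellTiter-Fluor fluorescence.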

Experiment [15] can be described thus: qHTS assay to identify small molecule antagonists of the estrogen related receptor signaling pathway with the pleiotropic PPARgamma coactivator (PGC) from Tox21 10K library (AID 1224841; call rule not given here; also: potency is read from the fitted curve at half-maximal effect). The procedure, abridged: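 Each well held 2,000 PGC/ERR cells, pre-incubated six hours (37 C, 5% CO2). Test substances in DMSO were added by pin tool and left for 18 h at 37 C before luciferase detection by One-Glo.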

Experiment [16] can be described thus: qHTS assay to identify small molecule agonists of the estrogen related receptor signaling pathway with the pleiotropic PPARgamma coactivator (PGC) from Tox21 10K library (AID 1224842). Also: nearly all actives have a fitted effect of over 15% in size. The procedure, abridged: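 PGC/ERR reporter cells (NTP line) were seeded 2,000 per well, rested 6 h at 37 C/5% CO2, then pin-dosed with compounds in DMSO for 18 h at 37 C; luciferase read by One-Glo luminescence after 30 min at room temperature.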

Experiment [17] in a line: qHTS assay to identify small molecule agonists of H2AX (AID 1224845; active = well fitted activation curve with a large enough effect in the signal ratio in the repeat runs, not every such curve was filed as active; the % refers to the signal ratio). The procedure, abridged: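 Wild-type CHO-K1 cells plated overnight, then exposed 3 hr at 37C to compounds at 15 concentrations (0.76% DMSO). Lysed, then HTRF anti-pH2AX(S139)-cryptate/anti-H2AX-d2 detection after 24 hr at room temperature; emissions 665 and 620 nm.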
A short description of experiment [18]: qHTS assay to identify small molecule agonists of the hypoxia (HIF-1) signaling pathway (AID 1224846; active = well fitted activation curve with a large enough effect in the signal ratio in the repeat runs, not every such curve was filed as active; the % refers to the signal ratio). The procedure, abridged:
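Hypoxia-pathway activation was scored as increased beta-lactamase from an HRE-controlled reporter in ME-180 cells; plated at 2,000 cells per well with 0.5% dialyzed FBS, they were exposed 17 hrs to compounds and then given CCF4-AM.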

A short description of experiment [19]: qHTS assay to identify small molecule antagonists of the estrogen related receptor (ERR) signaling pathway from Tox21 library (AID 1224848). Also: nearly all actives have a fitted effect of over 50% in size. Also: potency is read from the fitted curve at half-maximal effect. The procedure, abridged:
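Cells: ERR line, 2,000/well; 6 h preincubation 37 C/5% CO2. Cpd in DMSO via pin tool; 18 h, 37 C. ONE-Glo, 30 min RT, luminescence.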

Experiment [20] can be described thus: qHTS assay to identify small molecule agonists of the estrogen related receptor (ERR) signaling pathway from Tox21 library (AID 1224849; calls by dose curve; also: nearly all actives have a fitted effect of over 15% in size). Conditions: ERR reporter cell line, ONE-Glo luciferase, 18 h. The procedure, abridged: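 Six hours post-seeding at 37 C/5% CO2, ERR cells receive DMSO-solubilised compounds; after 18 h at 37 C, ONE-Glo reagent is applied and luminescence recorded.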

SMILES strings stand for the structures. Where “and” joins values, the source holds several entries; their conditions need not be identical. Equal values may be shown once. Inconclusive results are not listed. More than one record can exist for a structure, and the calls need not agree. Calls of active or inactive are those of the source. Unless noted, calls follow the shape of the dose curve; as a rule, active = well fitted curve in the direction sought with a large enough effect in the repeat runs; inconclusive = weak or mixed curves; inactive = no such curve, though single readings can be large; an effect the other way counts as inactive or inconclusive.
% is scaled to controls: 0 for no effect and ±100 for the full control effect.

Luciferin 4-monooxygenase (Photinus pyralis), sequence (P08659 whole entry, looked up): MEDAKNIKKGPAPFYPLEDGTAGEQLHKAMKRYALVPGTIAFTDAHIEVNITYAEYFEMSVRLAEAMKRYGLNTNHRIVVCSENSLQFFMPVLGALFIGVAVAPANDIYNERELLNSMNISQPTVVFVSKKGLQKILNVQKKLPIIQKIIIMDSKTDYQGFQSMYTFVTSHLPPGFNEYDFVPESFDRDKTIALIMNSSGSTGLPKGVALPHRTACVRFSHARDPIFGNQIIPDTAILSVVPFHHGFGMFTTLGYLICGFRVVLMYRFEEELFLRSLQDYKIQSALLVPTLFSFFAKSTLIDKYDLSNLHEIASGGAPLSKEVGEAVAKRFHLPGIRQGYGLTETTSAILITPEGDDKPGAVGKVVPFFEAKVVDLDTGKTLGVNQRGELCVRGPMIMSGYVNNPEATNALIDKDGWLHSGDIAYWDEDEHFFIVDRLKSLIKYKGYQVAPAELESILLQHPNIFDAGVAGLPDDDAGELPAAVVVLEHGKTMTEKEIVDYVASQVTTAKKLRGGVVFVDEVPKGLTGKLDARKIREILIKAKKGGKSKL

Consider `O=C(O)COCCN1CCN(C(c2ccccc2)c2ccc(Cl)cc2)CC1` (centres undefined), for which the Potency entry in experiment [1], in experiment [2], in experiment [3], in experiment [4], in experiment [5] and in [6] was “inactive” each time. Further, the Potency entry in experiment [7], in experiment [8], in experiment [9], in [10], in [11] and in experiment [12] was “inactive” each time. Besides, the Potency result in [13] was “inactive”.
On to `FC(F)(F)C(Cl)Br` (centres undefined), for which the Potency entry in [1], in experiment [2], in [3], in [14], in experiment [15] and in experiment [16] was “inactive” each time. The Potency result in experiment [6], in [7], in experiment [17], in [8], in experiment [19] and in experiment [9] was “inactive” each time. Moreover, the Potency entry in [10], in [11] and in experiment [13] was “inactive” in each case. Moreover, the compound was called inactive in experiment [18]. The figures for the activity change, positive = activation in [20] (at 42.5 µM (top of the series)) and in [20] (at 92.4 µM (top of the series)) were 6.22% (inactive) and 3.79% (inactive), respectively.
Regarding `CCC/C=C/C=O`, the Potency result in [1], in experiment [2], in [3], in [4], in experiment [6] and in [7] was “inactive” in each case. Besides, the Potency result in [17], in experiment [8], in experiment [9], in experiment [10], in experiment [11] and in [12] was “inactive” in each case. The Potency result in [13] is “inactive”. In addition, in experiment [18], the outcome was inactive.
For the compound `CCc1cccc2c3c([nH]c12)C(CC)(CC(=O)O)OCC3` (centres undefined), the Potency result in experiment [1], in experiment [2], in experiment [3], in [4], in experiment [5] and in [6] was “inactive” each time. The Potency entry in experiment [7], in [17], in experiment [9], in experiment [10], in experiment [11] and in experiment [12] was “inactive” throughout. Besides, the Potency result in [13] was “inactive”.
As for `Cc1ccc(C)c(O)c1`, the Potency result in experiment [1], in experiment [2], in experiment [3], in experiment [4], in experiment [5] and in [6] was “inactive” each time. Also, the Potency entry in [7], in experiment [17], in experiment [8], in experiment [9], in experiment [10] and in experiment [11] was “inactive” each time. In experiment [13], the Potency result was “inactive”. The compound was classed as inactive in experiment [18].
In the case of `CC1(C)C(C=C(Cl)Cl)C1C(=O)OCc1cccc(Oc2ccccc2)c1` (centres undefined), the Potency entry in experiment [1], in experiment [2], in [3], in experiment [4], in [14] and in [7] was “inactive” each time. Also, the Potency entry in experiment [17], in experiment [9], in [10], in experiment [11], in experiment [12] and in experiment [13] was “inactive” in each case. Moreover, the Potency in experiment [5] was 6.81 µM (active) and 6.11 µM (active). Further, the compound was called inactive in [18].
As for `Nc1ccc2c(O)cc(S(=O)(=O)O)cc2c1`, the Potency in [1] was 63.4 µM (active) and 44.8 µM (active); in [2], 21.7 µM (active); in experiment [3], 19.4 µM (active) and 68.6 µM (active); in experiment [4], 3.86 µM (active) and 686 nM (active); in experiment [15], 15.4 µM (active); in [19], 24.4 µM (active) and 13.7 µM (active). Further, the Potency in [10] is 6.17 µM (active). The Potency entry in [5], in experiment [16], in experiment [6], in experiment [8], in experiment [9] and in [11] was “inactive” throughout. Moreover, the Potency entry in experiment [13] is “inactive”. Moreover, in [18], the outcome was inactive. In addition, the activity change, positive = activation in experiment [20] (at 92.4 µM (top of the series)) is -54% (inactive) and -40.6% (inactive).
Consider `IC(I)I`, for which the Potency in experiment [1] is 35.5 µM (active) and 35.6 µM (active); in experiment [15], 48.5 µM (active) and inactive; in [9], 38.8 µM (active) and 38.9 µM (active). The Potency result in experiment [2], in experiment [3], in experiment [14], in [16], in experiment [6] and in experiment [7] was “inactive” throughout. Besides, the Potency entry in experiment [17], in experiment [8], in experiment [19], in [10], in experiment [11] and in experiment [13] was “inactive” each time. The compound was classed as inactive in [18]. For the same compound, the activity change, positive = activation in [20] (at 92.4 µM (top of the series)) was 0.549% (inactive) and 0.511% (inactive).

(Values after PubChem BioAssay (Tox21).)
